system: PPARg DBDmut IVT, anti-PPARg (DBD mutation: PPARg1 K132A/R137A, NR concentration 270 nM); experiment: PBM binding z-score (relative to random genomic background probes); higher = stronger binding; sequences stand for … in GC…GCGATTGACAGCGTAGAATGAAGG
How it was run: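 Custom Agilent 4×180K protein-binding microarrays carried double-stranded probes, each with a 34-nt variable region. These regions held direct-repeat seeds, single-nucleotide variants, half-site ablations and random human genomic background sequences. Ligand-free nuclear receptor dimers were incubated on the arrays for 1 h, antibodies against each partner (one per run) detected binding, and scanned fluorescence was regression-normalized. Binding z-scores take the random background probes as reference.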

Sequence | PBM binding z-score
ACAGACAGGTGATGAAGCTAACTCAGGCTATCAT | 0.232
GCATATAGGTAATACAAGGTAAAAGTCCGATTGT | 1.1
TCTGGGAGGACACGAAAGGTCAGAGCTCGACATC | -0.425
CCGACTGGGGCAAAGTTACCATAACGCACAGCCA | -0.589
AGAATGAGGTTAAGATGAGGGAAACAGAATACAT | 0.526
ATATGTAGATTATCGGGTCATTCAGTTTGCGCAT | 1.26
TCATATTGGTAAAGGTGAAAGTCGAACGATATGA | 1.2
TCTCGGAGCACACGAAGGTCAGAGCTTTCCAGAG | -1.03
CAAACTAGGTCAAGAGATCAAAGTCCGCTTCCCG | 2.4
ATCGAAAGGTCGAGGGTGAGTATACCCACCCGAA | 0.934
CAGCCTAGGTCAGGGCCAGTATTGGAGGAACGTT | -1.57
ATCGAAAGGTCGAAGGTGAGTGTACCCACCCGAA | 0.661
CGAACTAGGTTAAGGACAGTGAATCTCCGCACGC | 1.14
TCATATAGGTAATACAGGTGAAAGCCGGCATCTA | 1.32
CCTGCTAGGTCATCGTCAGCTAATCTACAGTATG | -0.677
TCTTGGAGATCAACAGGAGGTTAAGAAAGATCGA | 0.526
GCGACTGGGGCAAAGCAGGTTACCATAAGGTTGG | -0.872
TAGCCTAGGTCATGGACCAGTATACCACGCGAAC | 0.282

Source: the supplement of paper PMC6555819
